Results on 23 molecules are retold here after PubChem BioAssay (NCATS).

Experiment in all cases: Primary qHTS to identify gynecologic anti-cancer compounds using libraries of approved drugs and bioactive compounds (AID 1345084); also: nearly all actives have a fitted effect of over 55% in size
(In general: Quantitative high-throughput screening tests each substance at several concentrations.)

The test system of assay [1] is CAOV3. To be noted: Gynecologic cancer cell panel viability, ATPlite luminescence, 48 h; series mostly up to 57.5 µM. Put shortly: (§1)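 In this quantitative HTS, cell killing is estimated from loss of ATP-dependent luciferase light. Cells see five compound concentrations over a 48 h exposure.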
A general note: In ATP-based viability assays light output follows the ATP content of the culture.

The test system of assay [2] is CASKI. The following applies: Gynecologic cancer cell panel viability, ATPlite luminescence, 48 h; series mostly up to 57.5 µM. Put shortly: as §1
The subject of assay [3] is HeLa. The following applies: Gynecologic cancer cell panel viability, ATPlite luminescence, 48 h; series mostly up to 57.5 µM. The essentials:
as §1

Assay [4] has as its system JEG-3. To be noted: Gynecologic cancer cell panel viability, ATPlite luminescence, 48 h; series mostly up to 57.5 µM. Put shortly:
as §1

In assay [5] the test system is Es-2. The following applies: Gynecologic cancer cell panel viability, ATPlite luminescence, 48 h; series mostly up to 57.5 µM. Put shortly:
as §1

The subject of assay [6] is Hek293T. To be noted: Gynecologic cancer cell panel viability, ATPlite luminescence, 48 h, control line for the selectivity index; series mostly up to 57.5 µM. Put shortly: as §1

Inconclusive results are not listed. Values without a mark were called inactive. Calls of active or inactive are those of the source. Calls follow the shape of the dose curve; as a rule, active = well fitted cell-killing curve with a large enough effect; inconclusive = small, poorly fitted or top-dose-only effect, or effect the other way; inactive = flat fitted curve, though single readings scatter.
Potency is read from the fitted curve at half-maximal effect.

Regarding `COc1cc([C@H]2O[C@H](c3cc(OC)c4c(c3)OCO4)[C@H](C)[C@H]2C)cc(OC)c1OC`, the Potency result in assay [1], in assay [2], in assay [3] and in assay [4] was “inactive” in each case.
As for `CN1CC2CN(c3ccc4oc5ccccc5c(=O)c4c3)CC2C1` (stereo unspecified), the Potency result in assay [1], in assay [5], in assay [3], in assay [6] and in assay [4] was “inactive” in each case.
As to `O=c1[nH]c([C@@H]2CCCN2)nc2c1oc1ccc(Cl)cc12`, the Potency entry in assay [1], in assay [2], in assay [5], in assay [6] and in assay [4] was “inactive” in each case.
`COc1cc(N2CCC(N3CCN(C)CC3)CC2)ccc1Nc1ncc(Cl)c(Nc2ccccc2P(C)(C)=O)n1`: the Potency is 2.24 µM (active) in assay [1], 10 µM (active) in assay [2] and 6.31 µM (active) in assay [3]. The Potency result in assay [4] is “inactive”.
On to `COc1cc(Br)c(S(=O)(=O)Nc2ccc(Cl)c(O[C@@H]3CCN(C)C3)c2)cc1OC`, for which the Potency entry in assay [1], in assay [5], in assay [3] and in assay [4] was “inactive” throughout.
As for `CCCC(Nc1nc(-c2ccc(NC(=O)NCC)c(OC)c2)ncc1C)c1cccnc1` (stereo unspecified), the Potency entry in assay [1] was “inactive”. Besides, the values for the Potency in assay [5] and in assay [3] were 0.251 µM (active) and 0.158 µM (active), respectively.
For `C=C1C(=O)O[C@H]2C3=C(C)CCC[C@]3(C)C(=O)C[C@@H]12`, the Potency in assay [1] and in assay [5] was 31.6 µM (active) each time. Besides, the Potency result in assay [3] and in assay [4] was “inactive” throughout.
Take `Cc1cc(F)c(C(=O)Nc2cccc(-c3nncn3C(C)C)n2)cc1-n1cnc(C2CC2)c1`: the Potency entry in assay [1], in assay [2], in assay [5], in assay [6] and in assay [4] was “inactive” each time.
`Cc1cc(-c2nc(-c3ccc(OC(F)(F)F)cc3)no2)nn1Cc1ccnc(N2CCN(C3CC3)CC2)c1`: the Potency result in assay [1], in assay [5], in assay [3], in assay [6] and in assay [4] was “inactive” in each case.
As for `Cn1cc(-c2ccc(S(=O)(=O)n3ccc(/C=C/C(=O)Nc4ccccc4N)c3)cc2)cn1`, the Potency in assay [1] is 17.8 µM (active); in assay [5], 8.91 µM (active); in assay [3], 10 µM (active); in assay [4], 10 µM (active).
Consider `COc1cc2c(cc1NS(=O)(=O)c1ccc(Br)cc1C)n(C)c(=O)n2C`, for which the Potency in assay [1] is 3.55 µM (active). The Potency entry in assay [2], in assay [3] and in assay [4] was “inactive” in each case.
For the molecule `CC(=O)Nc1cccc(Nc2ncnc(N3CCC(OCc4ccc(OC(F)(F)F)cc4)CC3)n2)c1C`, the Potency entry in assay [1], in assay [2], in assay [5], in assay [3] and in assay [4] was “inactive” in each case.
With `CCN1CCN(Cc2ccc(NC(=O)c3ccc(C)c(Oc4ccnc5[nH]ccc45)c3)cc2C(F)(F)F)CC1`, the Potency entry in assay [1], in assay [5], in assay [3] and in assay [6] was “inactive” throughout.
`Nc1nc(O)c(C2=C3C(=Nc4ccccc43)C(=O)NCC2)[nH]1`: the Potency entry in assay [2], in assay [5], in assay [3] and in assay [6] was “inactive” each time.
Take `CCS(=O)c1nc(-c2cccc(OCc3ccccc3)c2)cc(C(F)(F)F)n1` (stereo unspecified): the Potency entry in assay [2], in assay [5] and in assay [3] was “inactive” each time.
Turning to `C=CC(C)(O)CC/C=C(/C)COC(=O)C(C)C1CCC(C)(C=C)O1` (stereo unspecified), the Potency result in assay [2], in assay [5], in assay [3] and in assay [6] was “inactive” each time.
As to `CCCCNc1ncc2c(-c3ccc(S(=O)(=O)N4CCOCC4)cc3)nn(C3CCC(O)CC3)c2n1` (stereo unspecified), the Potency was 7.94 µM (active) in assay [1] and 10 µM (active) in assay [3]. Further, the Potency result in assay [4] is “inactive”.
Taken in the same sequence, the figures for `CC(C)NC(=O)COc1cccc(-c2nc(Nc3ccc4[nH]ncc4c3)c3ccccc3n2)c1` were 25.1 µM (active), 17.8 µM (active) and “inactive”.
As for `FC(F)(F)c1ccc(/C=C/c2nc(COc3ccc(CCCCn4ccnn4)cc3)co2)cc1`, the Potency entry in assay [1], in assay [3] and in assay [6] was “inactive” each time.
Consider `C=C1/C(=C/C=C2\CCC[C@]3(C)[C@@H]([C@H](C)CC[C@@H](O)C(C)(C)O)CC[C@@H]23)C[C@@H](O)C[C@@H]1O`, for which the Potency result in assay [2] and in assay [5] was “inactive” throughout.
As to `C=C1C(=O)O[C@H]2CC(=C)[C@H]3CC[C@@](C)(O)[C@@H]3CC12` (stereo partly specified), the Potency entry in assay [2], in assay [5] and in assay [3] was “inactive” each time.
For `C=C1C(=O)O[C@H]2/C=C(/C)[C@@H](OC(C)=O)C/C=C(\C)C[C@@H](OC(=O)/C(=C/C)COC(=O)/C(=C/C)CO)[C@@H]12`, the Potency in assay [1] is 8.91 µM (active). The Potency result in assay [3] is “inactive”.
On to `CN(C)CC1CCn2c(c(C3=C(c4cn(C)c5ccccc45)C(=O)NC3=O)c3ccccc32)C1` (stereo unspecified), for which the Potency in assay [1] is 22.4 µM (active). The Potency result in assay [6] and in assay [4] was “inactive” throughout.
